This is part of a sample that, as a whole, favours compounds with a hit. Of some 79,000 tested, about 15% had one in any assay. Values without a mark were called inactive. Calls of active or inactive are those of the source. Rule as the data show it: active = growth inhibition above about 70%; inactive = the rest.
test: NCI Yeast Anticancer Drug Screen. Data for the mlh1 strain (AID 171);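 also: 0% = growth of vehicle-treated control cultures of the same strain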; details: S. cerevisiae mlh1 strain growth inhibition; at 3.7 µM; active compounds read high
Summary of the method: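 Yeast screen: mutant strain plus compound, growth scored against vehicle control wells.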

Row | SMILES | growth inhibition
1 | O=[N+]([O-])CC(SCc1ccccc1)c1ccc2c(c1)OCO2 (configuration not stated) | 48%
2 | COc1cc2c(cc1[N+](=O)[O-])C(=O)C(Br)(Br)CCC2 | 73% (active)
3 | OCC1OC(OCC(O)C(O)C(O)C(/C=N/Nc2ccccc2)=N/Nc2ccccc2)C(O)C(O)C1O (configuration not stated) | 4%
4 | COc1ccc(N=C2C(=O)Nc3ccc(Br)cc32)cc1 | -3%
5 | Cn1c(=O)c2ccccc2c2ccccc21 | -5%
6 | CC[n+]1ccc2c(C)c3[nH]c4ccc(O)cc4c3c(C)c2c1 | -16%
7 | CC(=O)ON1C(=O)c2cccc3cccc(c23)C1=O | 91% (active)
8 | COc1ccc2ccc3ccccc3c2c1C=O | -5%
9 | OC1CCCc2c1cc1ccc3cccc4ccc2c1c34 (configuration not stated) | -10%

same assay, conditions: S. cerevisiae mlh1 strain growth inhibition; at 11.0 µM; active compounds read high

Row | SMILES | growth inhibition
10 | CCN(CC)CC[n+]1ccc2c(C)c3[nH]c4ccc(O)cc4c3c(C)c2c1 | 1%
11 | O=[n+]1c2ccc(Cl)cc2n([O-])c2ccc(Cl)cc21 | 0%
12 | CCOP(=O)(OCC)C(Cc1ccccc1)N=C(c1ccccc1)c1ccccc1 (configuration not stated) | 5%
13 | CC[C@@]1(O)C(=O)OCc2c1cc1n(c2=O)Cc2cc3c(N)cccc3nc2-1 | 11%
14 | COC1C=COC2(C)Oc3c(C)c(O)c4c(c3C2=O)/C(=N/C2CCC(O)OC2C)C=C(NC(=O)/C(C)=C\C(=O)C2CC2C(O)C(C)C(O)C(C)C(OC(C)=O)C1C)C4=O (configuration not stated) | -1%
15 | COc1cc2c(c(OC)c1OC)-c1c(cc3c(c1OC)OCO3)CC(C)C(C)(O)C2OC(=O)c1ccccc1 (configuration not stated) | -13%
16 | O=c1ssc2ncccc12 | 56%
17 | O=C1C2C(C(=O)N1c1ccc(OCc3ccccc3)cc1)C1c3ccccc3C2C2CCCCN21 (configuration not stated) | 0%
18 | COc1ccc(-c2cn(-c3ccc(I)cc3)c3ncnc(N)c23)cc1 | -5%
19 | CCOC(=O)C(NC(=O)c1ccccc1)(N1CCN(c2cc3c(cc2F)c(=O)c(C(=O)O)cn3C2CC2)CC1)C(F)(F)F (configuration not stated) | 0%
20 | C/C(=N\O)C1CC2C=C(C#N)C1N(Cc1ccccc1)C2 (configuration not stated) | 0%
21 | CC/C(=C(\c1ccccc1)c1ccc(OCCN(C)C)cc1)c1ccccc1 | 82% (active)
22 | COc1ccccc1N=NC(C(=O)c1ccccc1)C(=O)c1ccccc1 | -1%
23 | CC(O)C(O)C(O)C(/C=N\Nc1ccccc1)=N/Nc1ccccc1 (configuration not stated) | 6%
24 | COc1ccc(/C=C2\SC(=S)N(/C=C/c3nc4ccccc4[nH]c3=O)C2=O)cc1OC | 28%
25 | N#CN=Nc1cc(Cl)c(N=NC#N)cc1Cl | 12%
26 | Cc1ccc(S(=O)(=O)Oc2cc(Cl)c(Cl)cc2Cl)cc1 | 2%
27 | c1ccc2c(c1)Oc1cccc3cccc-2c13 | 14%
28 | O=C(c1ccc(Cl)cc1Cl)C(Cl)Cl | 20%
29 | CC(C)C1=CCC2C(=C1)CCC1C(C)(C(=O)O)CCCC21C (configuration not stated) (tested in a mixture with another compound) | 6%

Row | SMILES | growth inhibition
30 | COc1cc(/C=C2\CCc3ccccc3C2=O)cc(OC)c1OC | -11%
31 | CC(=O)[O][Bi]([c]1ccccc1)[c]1ccccc1 | 40%
32 | S=C(N/N=C/c1ccccn1)Nc1ccc(Cl)cc1 | -5%
33 | COc1cc(CC2CC(c3ccc4c(c3)OCO4)OC2=O)cc(OC)c1OC (configuration not stated) | -1%
34 | CNC1C(OC2C(OC3C(O)C(O)C(N=C(N)N)C(O)C3N=C(N)N)OC(C)C2(O)CO)OC(CO)C(O)C1O (configuration not stated) | 2%
35 | NNC(=O)CCc1ccc2ccc3ccccc3c2c1 | 5%
36 | Oc1ccc2ccccc2c1C(c1ccc(Cl)cc1)c1c(O)ccc2ccccc12 | -32%
37 | CCCCN(CCCC)CCSc1ccc(Cl)cc1 | -9%
38 | CCC(C)COC(=O)c1ccc(N=Cc2ccc(C=Nc3ccc(C(=O)OCC(C)CC)cc3)cc2)cc1 (configuration not stated) | 2%
39 | CC1(C)C(=O)OC(n2cc(F)c(=O)[nH]c2=O)C1=O (configuration not stated) | -2%
40 | O=[N+]([O-])CC(SCc1ccccc1)c1ccc2c(c1)OCO2 (configuration not stated) | 94% (active)
41 | COc1cc2c(cc1[N+](=O)[O-])C(=O)C(Br)(Br)CCC2 | 100% (active)
42 | OCC1OC(OCC(O)C(O)C(O)C(/C=N/Nc2ccccc2)=N/Nc2ccccc2)C(O)C(O)C1O (configuration not stated) | 8%
43 | COc1ccc(N=C2C(=O)Nc3ccc(Br)cc32)cc1 | -19%
44 | Cn1c(=O)c2ccccc2c2ccccc21 | 4%
45 | CC[n+]1ccc2c(C)c3[nH]c4ccc(O)cc4c3c(C)c2c1 | -18%
46 | CC(=O)ON1C(=O)c2cccc3cccc(c23)C1=O | 97% (active)
47 | COc1ccc2ccc3ccccc3c2c1C=O | -5%
48 | OC1CCCc2c1cc1ccc3cccc4ccc2c1c34 (configuration not stated) | 98% (active)

same assay, conditions: S. cerevisiae mlh1 strain growth inhibition; at 33.0 µM; active compounds read high

Row | SMILES | growth inhibition
49 | CCN(CC)CC[n+]1ccc2c(C)c3[nH]c4ccc(O)cc4c3c(C)c2c1 | 9%
50 | O=[n+]1c2ccc(Cl)cc2n([O-])c2ccc(Cl)cc21 | 0%
51 | CCOP(=O)(OCC)C(Cc1ccccc1)N=C(c1ccccc1)c1ccccc1 (configuration not stated) | 90% (active)
52 | CC[C@@]1(O)C(=O)OCc2c1cc1n(c2=O)Cc2cc3c(N)cccc3nc2-1 | 16%
53 | COC1C=COC2(C)Oc3c(C)c(O)c4c(c3C2=O)/C(=N/C2CCC(O)OC2C)C=C(NC(=O)/C(C)=C\C(=O)C2CC2C(O)C(C)C(O)C(C)C(OC(C)=O)C1C)C4=O (configuration not stated) | 28%
54 | COc1cc2c(c(OC)c1OC)-c1c(cc3c(c1OC)OCO3)CC(C)C(C)(O)C2OC(=O)c1ccccc1 (configuration not stated) | -9%
55 | O=c1ssc2ncccc12 | 95% (active)
56 | O=C1C2C(C(=O)N1c1ccc(OCc3ccccc3)cc1)C1c3ccccc3C2C2CCCCN21 (configuration not stated) | 28%
57 | COc1ccc(-c2cn(-c3ccc(I)cc3)c3ncnc(N)c23)cc1 | 10%
58 | CCOC(=O)C(NC(=O)c1ccccc1)(N1CCN(c2cc3c(cc2F)c(=O)c(C(=O)O)cn3C2CC2)CC1)C(F)(F)F (configuration not stated) | 0%
59 | C/C(=N\O)C1CC2C=C(C#N)C1N(Cc1ccccc1)C2 (configuration not stated) | 0%
60 | CC/C(=C(\c1ccccc1)c1ccc(OCCN(C)C)cc1)c1ccccc1 | 97% (active)
61 | COc1ccccc1N=NC(C(=O)c1ccccc1)C(=O)c1ccccc1 | 94% (active)
62 | CC(O)C(O)C(O)C(/C=N\Nc1ccccc1)=N/Nc1ccccc1 (configuration not stated) | 68%
63 | COc1ccc(/C=C2\SC(=S)N(/C=C/c3nc4ccccc4[nH]c3=O)C2=O)cc1OC | 76% (active)
64 | N#CN=Nc1cc(Cl)c(N=NC#N)cc1Cl | 29%
65 | Cc1ccc(S(=O)(=O)Oc2cc(Cl)c(Cl)cc2Cl)cc1 | -6%
66 | c1ccc2c(c1)Oc1cccc3cccc-2c13 | 31%
67 | O=C(c1ccc(Cl)cc1Cl)C(Cl)Cl | 83% (active)
68 | CC(C)C1=CCC2C(=C1)CCC1C(C)(C(=O)O)CCCC21C (configuration not stated) (tested in a mixture with another compound) | 43%

Row | SMILES | growth inhibition
69 | COc1cc(/C=C2\CCc3ccccc3C2=O)cc(OC)c1OC | 21%
70 | CC(=O)[O][Bi]([c]1ccccc1)[c]1ccccc1 | 89% (active)
71 | S=C(N/N=C/c1ccccn1)Nc1ccc(Cl)cc1 | 12%
72 | COc1cc(CC2CC(c3ccc4c(c3)OCO4)OC2=O)cc(OC)c1OC (configuration not stated) | 3%
73 | CNC1C(OC2C(OC3C(O)C(O)C(N=C(N)N)C(O)C3N=C(N)N)OC(C)C2(O)CO)OC(CO)C(O)C1O (configuration not stated) | 11%
74 | NNC(=O)CCc1ccc2ccc3ccccc3c2c1 | 9%
75 | Oc1ccc2ccccc2c1C(c1ccc(Cl)cc1)c1c(O)ccc2ccccc12 | 26%
76 | CCCCN(CCCC)CCSc1ccc(Cl)cc1 | 17%
77 | CCC(C)COC(=O)c1ccc(N=Cc2ccc(C=Nc3ccc(C(=O)OCC(C)CC)cc3)cc2)cc1 (configuration not stated) | 10%
78 | CC1(C)C(=O)OC(n2cc(F)c(=O)[nH]c2=O)C1=O (configuration not stated) | 19%
79 | O=[N+]([O-])CC(SCc1ccccc1)c1ccc2c(c1)OCO2 (configuration not stated) | 98% (active)
80 | COc1cc2c(cc1[N+](=O)[O-])C(=O)C(Br)(Br)CCC2 | 99% (active)
81 | OCC1OC(OCC(O)C(O)C(O)C(/C=N/Nc2ccccc2)=N/Nc2ccccc2)C(O)C(O)C1O (configuration not stated) | 11%
82 | COc1ccc(N=C2C(=O)Nc3ccc(Br)cc32)cc1 | -24%
83 | Cn1c(=O)c2ccccc2c2ccccc21 | 46%
84 | CC[n+]1ccc2c(C)c3[nH]c4ccc(O)cc4c3c(C)c2c1 | -4%
85 | CC(=O)ON1C(=O)c2cccc3cccc(c23)C1=O | 99% (active)
86 | COc1ccc2ccc3ccccc3c2c1C=O | -6%
87 | OC1CCCc2c1cc1ccc3cccc4ccc2c1c34 (configuration not stated) | 97% (active)
